Measured values published in PubChem BioAssay AID1159580 (chemical genetic matrix, 2015).
In all, about 5,500 compounds went through this assay and about 2,000 (36%) were called active. Roughly 18% stayed inconclusive and do not appear here. Cut-off read from the data, not from the text of the source: active = normalized growth mostly below about 0.91 (no sharp cut-off); inconclusive = no clear call, values can overlap the other calls; inactive = mostly above about 0.92. The list shows a part of the results.

Experiment: chemical genetic growth profiling, strain panel (AID 1159580);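 note: tested at 20 µM; growth read once vehicle control cultures reached saturation at 30 °C; 1 = growth at the plate median or of vehicle wells; lower values mean less growth of the strain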
Conditions: growth OD

Measured: normalized growth

CCCCOc1ccc(OCCCN2CCOCC2)cc1
active: S. cerevisiae deletion strains, locus YJR075W, strain HOC1, hits give low values 0.806 | S. cerevisiae deletion strains, locus YKL190W, strain CNB1, hits give low values 0.871 | S. cerevisiae deletion strains, locus YKR001C, strain vps1, hits give low values 0.572 | S. cerevisiae deletion strains, locus YLR262C, strain YPT6 (second series), hits give low values 0.771 | S. cerevisiae deletion strains, locus YLR268W, strain sec22, hits give low values 0.873 | S. cerevisiae deletion strains, locus YLR320W, strain mms22, hits give low values 0.609 | S. cerevisiae deletion strains, locus YLR418C, strain cdc73, hits give low values 0.736 | S. cerevisiae deletion strains, locus YML032C, strain rad52, hits give low values 0.848 | S. cerevisiae deletion strains, locus YMR223W, strain ubp8, hits give low values 0.88 | S. cerevisiae deletion strains, locus YNL067W, strain RPL9B, hits give low values 0.829 | S. cerevisiae deletion strains, locus YNL071W, strain lat1, hits give low values 0.663 | S. cerevisiae deletion strains, locus YNL233W, strain BNI4, hits give low values 0.767 | S. cerevisiae deletion strains, locus YNL248C, strain rpa49, hits give low values 0.769 | S. cerevisiae deletion strains, locus YNL307C, strain MCK1, hits give low values 0.649 | S. cerevisiae deletion strains, locus YNR052C, strain pop2, hits give low values 0.83 | S. cerevisiae deletion strains, locus YOL006C, strain TOP1, hits give low values 0.239 | S. cerevisiae deletion strains, locus YOR001W, strain rrp6, hits give low values 0.8 | S. cerevisiae deletion strains, locus YOR070C, strain gyp1, hits give low values 0.632 | S. cerevisiae deletion strains, locus YOR184W, strain ser1, hits give low values 0.742 | S. cerevisiae deletion strains, locus YOR270C, strain vph1, hits give low values 0.41 | S. cerevisiae deletion strains, locus YPL051W, strain arl3, hits give low values 0.873 | S. cerevisiae deletion strains, locus YPR163C, strain tif3, hits give low values 0.765 | S. cerevisiae deletion strains, strain wtn01, hits give low values 0.856 | S. cerevisiae strains, strain wild type, hits give low values 0.895
inactive: S. cerevisiae deletion strains, locus YKL009W, strain mrt4, hits give low values 1 | S. cerevisiae deletion strains, locus YKL068W, hits give low values 0.998 | S. cerevisiae deletion strains, locus YKL085W, strain MDH1 (second series), hits give low values 0.997 | S. cerevisiae deletion strains, locus YKL085W, strain MDH1, hits give low values 0.997 | S. cerevisiae deletion strains, locus YKL160W, strain elf1, hits give low values 0.914 | S. cerevisiae deletion strains, locus YKR026C, strain gcn3, hits give low values 0.985 | S. cerevisiae deletion strains, locus YKR091W, strain srl3, hits give low values 0.992 | S. cerevisiae deletion strains, locus YLL001W, strain dnm1, hits give low values 0.944 | S. cerevisiae deletion strains, locus YLL026W, hits give low values 0.98 | S. cerevisiae deletion strains, locus YLL041C, strain sdh2, hits give low values 0.958 | S. cerevisiae deletion strains, locus YLR027C, strain aat2, hits give low values 0.977 | S. cerevisiae deletion strains, locus YLR039C, strain RIC1, hits give low values 1.22 | S. cerevisiae deletion strains, locus YLR058C, strain SHM2, hits give low values 0.908 | S. cerevisiae deletion strains, locus YLR102C, strain apc9, hits give low values 0.989 | S. cerevisiae deletion strains, locus YLR113W, strain HOG1, hits give low values 1.03 | S. cerevisiae deletion strains, locus YLR221C, strain rsa3, hits give low values 0.919 | S. cerevisiae deletion strains, locus YLR258W, strain gsy2, hits give low values 0.946 | S. cerevisiae deletion strains, locus YLR262C, strain YPT6, hits give low values 1.16 | S. cerevisiae deletion strains, locus YLR330W, strain CHS5, hits give low values 0.969 | S. cerevisiae deletion strains, locus YLR342W, strain FKS1 (second series), hits give low values 0.87 | S. cerevisiae deletion strains, locus YLR342W, strain FKS1, hits give low values 0.985 | S. cerevisiae deletion strains, locus YLR357W, strain rsc2, hits give low values 1.08 | S. cerevisiae deletion strains, locus YLR370C, strain arc18, hits give low values 0.986 | S. cerevisiae deletion strains, locus YLR371W, strain rom2, hits give low values 0.965 | S. cerevisiae deletion strains, locus YLR384C, strain iki3, hits give low values 0.934 | S. cerevisiae deletion strains, locus YML016C, strain PPZ1, hits give low values 0.985 | S. cerevisiae deletion strains, locus YML120C, strain ndi1, hits give low values 1.01 | S. cerevisiae deletion strains, locus YML124C, strain tub3, hits give low values 0.997 | S. cerevisiae deletion strains, locus YMR058W, strain fet3, hits give low values 0.927 | S. cerevisiae deletion strains, locus YMR078C, strain ctf18, hits give low values 0.975 | S. cerevisiae deletion strains, locus YMR125W, strain sto1, hits give low values 0.973 | S. cerevisiae deletion strains, locus YMR129W, hits give low values 1 | S. cerevisiae deletion strains, locus YMR205C, strain PFK2, hits give low values 0.897 | S. cerevisiae deletion strains, locus YMR231W, strain pep5, hits give low values 0.967 | S. cerevisiae deletion strains, locus YMR263W, strain SAP30, hits give low values 0.946 | S. cerevisiae deletion strains, locus YMR307W, strain GAS1, hits give low values 1 | S. cerevisiae deletion strains, locus YNL128W, strain TEP1, hits give low values 0.986 | S. cerevisiae deletion strains, locus YNL153C, strain GIM3, hits give low values 0.903 | S. cerevisiae deletion strains, locus YNL183C, strain NPR1, hits give low values 0.917 | S. cerevisiae deletion strains, locus YNL209W, strain ssb2, hits give low values 0.965 | S. cerevisiae deletion strains, locus YNL250W, strain rad50, hits give low values 0.963 | S. cerevisiae deletion strains, locus YNL271C, strain bni1, hits give low values 0.966 | S. cerevisiae deletion strains, locus YNL298W, strain CLA4, hits give low values 0.975 | S. cerevisiae deletion strains, locus YNL322C, strain KRE1 (second series), hits give low values 1.02 | S. cerevisiae deletion strains, locus YNL322C, strain KRE1, hits give low values 0.977 | S. cerevisiae deletion strains, locus YNR049C, strain mso1, hits give low values 0.978 | S. cerevisiae deletion strains, locus YOL012C, strain htz1 1.06 | S. cerevisiae deletion strains, locus YOL147C, strain pex11, hits give low values 0.962 | S. cerevisiae deletion strains, locus YOR061W, strain CKA2, hits give low values 0.987 | S. cerevisiae deletion strains, locus YOR069W, strain VPS5, hits give low values 0.995 | S. cerevisiae deletion strains, locus YOR080W, strain dia2, hits give low values 0.985 | S. cerevisiae deletion strains, locus YOR083W, strain WHI5, hits give low values 0.931 | S. cerevisiae deletion strains, locus YOR106W, strain vam3, hits give low values 0.875 | S. cerevisiae deletion strains, locus YOR136W, strain idh2, hits give low values 0.962 | S. cerevisiae deletion strains, locus YOR144C, strain elg1, hits give low values 0.994 | S. cerevisiae deletion strains, locus YOR231W, strain MKK1, hits give low values 0.984 | S. cerevisiae deletion strains, locus YOR265W, strain rbl2, hits give low values 0.967 | S. cerevisiae deletion strains, locus YOR290C, strain snf2, hits give low values 0.917 | S. cerevisiae deletion strains, locus YOR316C, strain cot1, hits give low values 0.99 | S. cerevisiae deletion strains, locus YPL055C, strain LGE1, hits give low values 0.857 | S. cerevisiae deletion strains, locus YPL078C, strain atp4, hits give low values 0.941 | S. cerevisiae deletion strains, locus YPL106C, strain sse1, hits give low values 1.09 | S. cerevisiae deletion strains, locus YPL240C, strain hsp82, hits give low values 0.982 | S. cerevisiae deletion strains, locus YPL241C, strain CIN2, hits give low values 0.992 | S. cerevisiae deletion strains, locus YPL256C, strain CLN2, hits give low values 1.02 | S. cerevisiae deletion strains, locus YPR119W, strain clb2, hits give low values 1.01 | S. cerevisiae deletion strains, locus YPR141C, strain kar3, hits give low values 0.984 | S. cerevisiae deletion strains, locus YPR167C, strain met16, hits give low values 0.977
